This is part of a sample that, as a whole, favours compounds with a hit. Of some 83,000 tested, about 20% had one in any assay.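 The endpoint reported here, percent growth, reads 100 for growth as untreated, 0 for no net growth and -100 for all cells dead.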 Values without a mark were called inactive. Calls of active or inactive are those of the source. The calls were made as follows: active = growth percent below 10; inactive = the rest.
These compounds were tested on A549/ATCC NSCLC (assay: NCI-60 one-dose screen, 48 h (100 = growth as untreated, 0 = no growth, -100 = all killed)). Settings: 10 µM.
`COc1cc2c3c(n(CCCNCCO)c(=O)c2cc1OC)-c1nc2c(cc1C3=O)OCO2` gave a growth of 35.6%. With `COc1ccc2[nH]cc(/C=N/Nc3ccc(Br)cn3)c2c1` the growth was 23%. Work on `O=C(Cn1cc(CSc2nnc3oc4ccccc4n23)nn1)Nc1cccc(Cl)c1` yielded a growth of 62.9%. With `O=C(NO)c1ccc(Cn2ccc3c(Nc4ccccc4)ncnc32)cc1` the growth was 25.3%. Compound `COc1ccc(-c2nc(-c3ccccc3)c(-c3ccccc3)n2-c2ccc(S(=O)(=O)Nc3ncccn3)cc2)cc1OC` has a growth of 87.6%. For `O=C(CSc1ccc(-c2ccc(Cl)cc2)nn1)Nc1ccc(Cl)c(C(F)(F)F)c1`, the growth was 70.5%. `CC1(C)[C@@H](NCO)CC[C@]2(C)[C@H]3C(=O)C=C4[C@@H]5C[C@](C)(CO)CC[C@]5(C)CC[C@@]4(C)[C@]3(C)CC[C@@H]12` showed a growth of 60%. In the case of `Cn1cc(-c2cc(N)n3nc(-c4c[nH]c5ccc(Br)cc45)cc3n2)c2cccnc21`, the growth is reported as -80% (active). Work on `Nc1nnc(-c2c[nH]c3ncccc23)c(-c2c[nH]c3ccc(Br)cc23)n1` yielded a growth of 58.9%. Work on `N#Cc1ccc(-c2nn(-c3ccc(C(=O)O)cc3)cc2CNc2ccc(Cl)cc2)cc1` yielded a growth of 84.6%. With `O=C(c1ccc(O)cc1)C1[C@H](c2ccccc2Br)[C@@H](c2ccccc2)NC12C(=O)Nc1ccc(Cl)cc12` (some centres undefined) the growth was -4.7% (active). Work on `COc1nccnc1NS(=O)(=O)c1ccc(NC2=C(Cl)C(=O)c3nc(C)ccc3C2=O)cc1` yielded a growth of 105%. `CCOC(=O)C1=C(N)N(c2ccc(Cl)cc2)C2=C(C(=O)CC(C)(C)C2)C1c1ccc(N2CCOCC2)cc1` (centres undefined) showed a growth of 90%. `CN(C(=O)c1ccc(C(C)(C)C)cc1)c1sc2c(c1C#N)CCC(=O)C2` gave a growth of 91.5%. Work on `Cc1cc(C)nc(SCC(=O)Nc2ccc(S(N)(=O)=O)cc2)n1` yielded a growth of 103%. In the case of `COc1ccc2[nH]c(O)c(N=NC(=O)c3cc(-c4ccc(C)cc4)nc4ccccc34)c2c1`, the growth is reported as 87.2%. In the case of `O=C1Nc2ccc(Cl)cc2/C1=C/c1cccc(OCc2ccccn2)c1`, the growth is reported as 40.1%. `Nc1nc(-c2ccccc2)cs1` showed a growth of 55.7%. For `COc1ccc2c3nc4cc(C)c(C)cc4nc3n(CCN(C)C)c2c1`, the growth was -59.8% (active). In the case of `O=C(c1ccc(Cl)cc1)C1[C@H](c2ccc(Br)cc2)[C@@H](c2ccccc2)NC12C(=O)Nc1ccc(Cl)cc12` (some centres undefined), the growth is reported as -44% (active). For `CC(=O)Nc1ccc(-c2cn(-c3cccc(C(=O)Nc4ccc(Cl)c(C(F)(F)F)c4)c3)nn2)cn1`, the growth was -43.4% (active). `COc1ccc2nc(Cl)c(-c3cc(-c4ccccc4)nc(N)n3)cc2c1` gave a growth of 72.7%. With `CN1CCN(c2ccc(Nc3nc(NCCCNC(=O)C4CCCCC4)c4sccc4n3)cc2)CC1` the growth was 59.5%. Compound `COc1ccc(NC(=O)CSc2nnc(-c3ccc4nc(-c5ccc(Cl)cc5)[nH]c4c3)o2)cc1` has a growth of 66%. `CCCCCc1ccc(S(=O)(=O)Nc2cc(-c3csc(N(C)C(C)=O)n3)ccc2N2CCN(C)CC2)cc1` was tested, and the growth was 57.7%. `COc1ccc(NC(=O)Nc2ccc(OCC(=O)N=Nc3c(O)[nH]c4ccc([N+](=O)[O-])cc34)cc2)cc1` gave a growth of 99%. For `O=S(=O)(Nc1ncccn1)c1ccc(-n2c(-c3ccccc3)nc(-c3ccccc3)c2-c2ccccc2)cc1`, the growth was 89.7%. Compound `O=c1oc2ccc(-c3ccc(F)cc3F)cc2c(=O)n1-c1ccc(Cl)c(C(F)(F)F)c1` has a growth of 15%. With `CN1CCN(Cc2ccc(C(=O)Nc3cccc(Nc4ccc5c(O)cccc5n4)c3)cc2C(F)(F)F)CC1` the growth was -14.2% (active). Work on `O=C(c1ccc(-n2c(=O)[nH]c3ccccc3c2=O)cc1)N1CCOCC1` yielded a growth of 119%. In the case of `Cc1ccc(C(=O)Nc2ccc(-n3c(C)nc4c(cnn4-c4ccccc4)c3=O)cc2)cc1`, the growth is reported as 65.8%. In the case of `O=C(Nc1ccccc1)Nc1nc2ccccc2s1`, the growth is reported as 89.5%. `COc1cc2c(c(OC)c1OC)C(=O)CC(c1cccc(NC(=O)c3cccc(N)c3)c1)O2` (centres undefined) gave a growth of 85.3%. In the case of `CCN1CCN(Cc2ccc(C(=O)Nc3cccc(-c4cn(-c5ccc6oc(=O)ccc6c5)nn4)c3)cc2C(F)(F)F)CC1`, the growth is reported as -100% (active). In the case of `CCOC(=O)C1NN(c2ccc(S(N)(=O)=O)cc2)c2nc3nc(-c4cccs4)cc(-c4cccs4)c3c(=O)n21` (centres undefined), the growth is reported as 90.9%. `O=c1c2ccccc2nc(COc2ccccc2)n1/N=C/c1ccc(N2CCCC2)cc1` gave a growth of 92.2%. `COc1ccc(-c2ccc(/C=N/NC(=O)c3[nH]c4ccc(Br)cc4c3-c3ccccc3)s2)cc1` showed a growth of 71.9%.

What follows are compounds tested on 786-0 renal in the same assay as above. Settings: 10 µM.
In the case of `COc1cc2c3c(n(CCCNCCO)c(=O)c2cc1OC)-c1nc2c(cc1C3=O)OCO2`, the growth is reported as -25.9% (active). For `COc1ccc2[nH]cc(/C=N/Nc3ccc(Br)cn3)c2c1`, the growth was -3.93% (active). Work on `O=C(Cn1cc(CSc2nnc3oc4ccccc4n23)nn1)Nc1cccc(Cl)c1` yielded a growth of 93.3%. `O=C(NO)c1ccc(Cn2ccc3c(Nc4ccccc4)ncnc32)cc1` gave a growth of 31%. `COc1ccc(-c2nc(-c3ccccc3)c(-c3ccccc3)n2-c2ccc(S(=O)(=O)Nc3ncccn3)cc2)cc1OC` gave a growth of 64.6%. `O=C(CSc1ccc(-c2ccc(Cl)cc2)nn1)Nc1ccc(Cl)c(C(F)(F)F)c1` showed a growth of 80.6%. `CC1(C)[C@@H](NCO)CC[C@]2(C)[C@H]3C(=O)C=C4[C@@H]5C[C@](C)(CO)CC[C@]5(C)CC[C@@]4(C)[C@]3(C)CC[C@@H]12` was tested, and the growth was 42.8%. With `Cn1cc(-c2cc(N)n3nc(-c4c[nH]c5ccc(Br)cc45)cc3n2)c2cccnc21` the growth was -80.2% (active). In the case of `Nc1nnc(-c2c[nH]c3ncccc23)c(-c2c[nH]c3ccc(Br)cc23)n1`, the growth is reported as 40%. `N#Cc1ccc(-c2nn(-c3ccc(C(=O)O)cc3)cc2CNc2ccc(Cl)cc2)cc1` showed a growth of 87.2%. In the case of `O=C(c1ccc(O)cc1)C1[C@H](c2ccccc2Br)[C@@H](c2ccccc2)NC12C(=O)Nc1ccc(Cl)cc12` (some centres undefined), the growth is reported as 2.9% (active). `COc1nccnc1NS(=O)(=O)c1ccc(NC2=C(Cl)C(=O)c3nc(C)ccc3C2=O)cc1` gave a growth of 99.9%. For `CCOC(=O)C1=C(N)N(c2ccc(Cl)cc2)C2=C(C(=O)CC(C)(C)C2)C1c1ccc(N2CCOCC2)cc1` (centres undefined), the growth was 89.4%. `CN(C(=O)c1ccc(C(C)(C)C)cc1)c1sc2c(c1C#N)CCC(=O)C2` was tested, and the growth was 50.3%. `Cc1cc(C)nc(SCC(=O)Nc2ccc(S(N)(=O)=O)cc2)n1` gave a growth of 105%. `COc1ccc2[nH]c(O)c(N=NC(=O)c3cc(-c4ccc(C)cc4)nc4ccccc34)c2c1` gave a growth of 97.2%. In the case of `O=C1Nc2ccc(Cl)cc2/C1=C/c1cccc(OCc2ccccn2)c1`, the growth is reported as -14.4% (active). For `Nc1nc(-c2ccccc2)cs1`, the growth was 93.7%. With `COc1ccc2c3nc4cc(C)c(C)cc4nc3n(CCN(C)C)c2c1` the growth was -42.7% (active). For `O=C(c1ccc(Cl)cc1)C1[C@H](c2ccc(Br)cc2)[C@@H](c2ccccc2)NC12C(=O)Nc1ccc(Cl)cc12` (some centres undefined), the growth was -68% (active). In the case of `CC(=O)Nc1ccc(-c2cn(-c3cccc(C(=O)Nc4ccc(Cl)c(C(F)(F)F)c4)c3)nn2)cn1`, the growth is reported as -34.4% (active). For `COc1ccc2nc(Cl)c(-c3cc(-c4ccccc4)nc(N)n3)cc2c1`, the growth was 4.34% (active). For `CN1CCN(c2ccc(Nc3nc(NCCCNC(=O)C4CCCCC4)c4sccc4n3)cc2)CC1`, the growth was 3.18% (active). `COc1ccc(NC(=O)CSc2nnc(-c3ccc4nc(-c5ccc(Cl)cc5)[nH]c4c3)o2)cc1` gave a growth of 22.5%. For `CCCCCc1ccc(S(=O)(=O)Nc2cc(-c3csc(N(C)C(C)=O)n3)ccc2N2CCN(C)CC2)cc1`, the growth was 8.85% (active). Work on `COc1ccc(NC(=O)Nc2ccc(OCC(=O)N=Nc3c(O)[nH]c4ccc([N+](=O)[O-])cc34)cc2)cc1` yielded a growth of 73.1%. With `O=S(=O)(Nc1ncccn1)c1ccc(-n2c(-c3ccccc3)nc(-c3ccccc3)c2-c2ccccc2)cc1` the growth was 88%. `O=c1oc2ccc(-c3ccc(F)cc3F)cc2c(=O)n1-c1ccc(Cl)c(C(F)(F)F)c1` was tested, and the growth was 7.66% (active). `CN1CCN(Cc2ccc(C(=O)Nc3cccc(Nc4ccc5c(O)cccc5n4)c3)cc2C(F)(F)F)CC1` was tested, and the growth was -55.9% (active). `O=C(c1ccc(-n2c(=O)[nH]c3ccccc3c2=O)cc1)N1CCOCC1` showed a growth of 99.5%. `Cc1ccc(C(=O)Nc2ccc(-n3c(C)nc4c(cnn4-c4ccccc4)c3=O)cc2)cc1` showed a growth of 86.1%. Work on `O=C(Nc1ccccc1)Nc1nc2ccccc2s1` yielded a growth of 102%. For `COc1cc2c(c(OC)c1OC)C(=O)CC(c1cccc(NC(=O)c3cccc(N)c3)c1)O2` (centres undefined), the growth was 91.9%. `CCN1CCN(Cc2ccc(C(=O)Nc3cccc(-c4cn(-c5ccc6oc(=O)ccc6c5)nn4)c3)cc2C(F)(F)F)CC1` was tested, and the growth was -100% (active). With `CCOC(=O)C1NN(c2ccc(S(N)(=O)=O)cc2)c2nc3nc(-c4cccs4)cc(-c4cccs4)c3c(=O)n21` (centres undefined) the growth was 78.7%. Compound `O=c1c2ccccc2nc(COc2ccccc2)n1/N=C/c1ccc(N2CCCC2)cc1` has a growth of 92.8%. Compound `COc1ccc(-c2ccc(/C=N/NC(=O)c3[nH]c4ccc(Br)cc4c3-c3ccccc3)s2)cc1` has a growth of 112%.

— PubChem BioAssay (NCI)
